Screening data from PubChem.
12-LOX inh = Primary qHTS assay for inhibitors of human arachidonate 12S-lipoxygenase (ALOX12): Round 2; Polyunsaturated fatty acid lipoxygenase ALOX12 (Homo sapiens), P18054; purified 12hLO, xylenol orange hydroperoxide absorbance; Potency, µM (doses to about 108 µM), inactives show at the top dose activity change, negative = inhibition, most hits filed as inhibitors; hit rate 1.1% among 580,000; AID 1671190, 2021
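Purified human 12hLO at 150 nM in 25 mM Hepes, 0.01% Triton X-100, pH 7.0, preincubated 15 min at room temperature with compound. Reaction started with 40 uM arachidonic acid, 30 min at room temperature. Hydroperoxide measured by Fe-xylenol orange, 573/405 nm absorbance ratio.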
ELG1 repair inh = qHTS screen for small molecules that inhibit ELG1-dependent DNA repair in human embryonic kidney (HEK293T) cells expressing luciferase-tagged ELG1; HEK293T ELG1-luciferase reporter, luminescence, 16 h; DNA damage induced by 5-fluorouridine; Potency, µM (doses to about 46.1 µM), for inactives: at the highest dose activity change, negative = inhibition, most hits filed as inhibitors; hit rate 2.3% among 330,000; AID 504467, 2011; note: nearly all actives have a fitted effect of over 55% in size
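Reporter activity after DNA damage by 5-fluorouridine is monitored. Compound-treated cells incubate 16 hr at 37 °C, then ONE-Glo is added for 30 min before luminescence reading.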
TDP1 cell noCPT = qHTS for Inhibitors of human tyrosyl-DNA phosphodiesterase 1 (TDP1): qHTS in cells in absence of CPT | DT40 Tdp1-/- hTDP1 cells, no CPT, ATP luminescence, 48 h | Potency, µM (doses to about 46.2 µM), without a hit: at the top dose activity change, negative = growth inhibition, usual class: inhibitors | hit rate 15% among 420,000 | AID 686978, 2013; note: nearly all actives have a fitted effect of over 55% in size
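No-CPT arm: Tdp1-/-;hTDP1 DT40 cells (400/well) plus compounds, incubated ≥48 hr at 37 °C. Readout CellTiter-Glo luminescence.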
RORgamma inh = qHTS for inhibitors of ROR gamma transcriptional activity. Nuclear receptor ROR-gamma (Mus musculus), P51450. Drosophila S2 Gal4-RORgamma UAS-luciferase reporter, 20 h. Potency, µM (series often up to 53.6 µM), for inactives: at the top dose activity change, negative = inhibition, hits mostly inhibitors. hit rate 5.4% among 310,000. AID 2551, 2010; note: nearly all actives have a fitted effect of over 60% in size
Target sequence (P51450 whole entry, looked up, the tested form may be a part): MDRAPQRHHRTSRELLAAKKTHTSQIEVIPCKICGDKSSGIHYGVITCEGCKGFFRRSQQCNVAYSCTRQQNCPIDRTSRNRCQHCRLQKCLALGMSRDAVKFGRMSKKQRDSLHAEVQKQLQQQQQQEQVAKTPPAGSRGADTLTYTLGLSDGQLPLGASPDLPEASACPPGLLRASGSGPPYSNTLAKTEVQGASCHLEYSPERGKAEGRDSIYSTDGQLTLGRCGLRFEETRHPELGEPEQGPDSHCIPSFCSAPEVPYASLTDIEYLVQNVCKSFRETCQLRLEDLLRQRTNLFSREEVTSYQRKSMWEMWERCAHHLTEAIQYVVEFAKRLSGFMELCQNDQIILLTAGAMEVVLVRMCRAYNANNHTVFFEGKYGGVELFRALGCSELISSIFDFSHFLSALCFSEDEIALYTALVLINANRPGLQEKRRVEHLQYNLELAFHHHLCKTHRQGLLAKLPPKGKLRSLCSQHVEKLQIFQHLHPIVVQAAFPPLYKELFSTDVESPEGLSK
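Drosophila S2 cells stably expressing Gal4-DBD/mouse RORγ fusion under metallothionein promoter plus UAS-luciferase; compound 1 h, then 700 uM CuSO4 induction for 20 h at ambient temperature; inhibition read as reduced luminescence.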
Gal4-VP16 FLuc = VP16 counterscreen qHTS for inhibitors of ROR gamma transcriptional activity | Drosophila S2 Gal4-VP16 UAS-luciferase, luminescence, 20 h | Potency, µM (top dose mostly 53.6 µM), for the others: top-dose activity, negative = inhibition, most hits filed as inhibitors | hit rate 3.5% among 310,000 | AID 2546, 2010;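 note: Gal4-VP16 expression switched on by copper sulfate through the metallothionein promoter; nearly all actives have a fitted effect of over 50% in size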
DT40 TDP1 CPT = qHTS for Inhibitors of human tyrosyl-DNA phosphodiesterase 1 (TDP1): qHTS in cells in presence of CPT; hit rate 12% among 420,000; chicken DT40 Tdp1-/-;hTDP1 cells + 20 nM CPT, ATP luminescence, 48 h; Potency, µM (top dose mostly 46.2 µM), inactives show at the highest dose activity change, negative = growth inhibition, hits mostly inhibitors; note: nearly all actives have a fitted effect of over 55% in size
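Chicken DT40 Tdp1-/- cells stably complemented with human TDP1 were seeded at 400 cells/well in medium containing 20 nM camptothecin, exposed to pin-transferred compounds, and grown at 37 °C for at least 48 hr. Viability was read as ATP luminescence.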
* marks the source's active call; other numbers are inactive results; u = inconclusive; x = no result given; [ ] = remark or other dose. Rows were chosen to be rich in hits. Some 15% of all compounds tested hit in one or more screens of this group. Calls come from the whole dose curve; as a rule, active = well fitted curve in the direction sought with a large enough effect; inconclusive = small, poorly fitted or top-dose-only effect, or another doubt; inactive = no such curve, though single readings can be large; an effect the other way counts as inactive or inconclusive. % is set by controls: 0 for no effect and ±100 for the full control effect; potency is the fitted concentration of half-maximal effect.

SMILES	12-LOX inh	ELG1 repair inh	TDP1 cell noCPT	RORgamma inh	Gal4-VP16 FLuc	DT40 TDP1 CPT
CC(=Nc1ccccc1)C1=C(O)C(Cc2ccc(O)cc2)NC1=O (configuration not stated)	-16%	x	0.0082µM*	x	x	0.018µM*
CCC(CC)C1C(C#N)=C(N)Oc2n[nH]c(-c3ccccc3)c21 (configuration not stated)	8%	u	26µM*	-37%	-16%	u
c1ccc(-c2oc3ncnc(NCCCN4CCOCC4)c3c2-c2ccccc2)cc1	u	u	23µM*	-20%	u	u
CC1CCCCN1S(=O)(=O)c1ccc(NC(=O)c2cccs2)cc1 (configuration not stated)	10%	u	u	30%	-2%	u
COc1ccc(CN2C(=O)C(C)Nc3ncnc(N4CCN(c5ccccn5)CC4)c32)cc1 (configuration not stated)	-8%	5%	23µM*	x	x	u
Cc1ccc(N(C)c2nc(N)nc(N)c2N=O)cc1	-50%	x	x	x	x	x
CC(C)NC(=O)C[C@@H]1C[C@H]2O[C@H](CNC(=O)NC(C)C)[C@@H](O)[C@H]2O1	5%[176 µM]	x	x	x	x	x
c1ccc(-c2nc3ccccc3c3nncn23)cc1	14%	14%	u	-21%	-3%	u
Cc1onc(-c2ccccc2)c1C(=O)N1CCN(CCc2ccccc2)CC1	-7%	14%	u	-4%	5%	-19%
CCc1ccc(NC(=O)Cc2ccc(OC)cc2)cc1	x	u	x	u	-8%	x
C/C(=N\NC(=S)NC(C)C)c1ccccc1OC(F)F	-172%	-8%	3.3µM*	1.8µM*	5.6µM*	2.9µM*
Cc1ccc(-c2cc(-c3ccc(F)cc3)n[nH]2)c(O)c1	-13%	u	u	5.6µM*	7.1µM*	u
C=CCOc1ccccc1CNc1cccc(F)c1	-25%	14%	-28%	-3%	u	u
COc1ccc(NC(=O)c2nc[nH]c2C(=O)N[C@H](C)c2ccccc2)cc1	-21%	u	u	6.3µM*	7.9µM*	u
C[C@@H]1CN([C@@H](C)CO)S(=O)(=O)c2ccc(Br)cc2O[C@H]1CN(C)C(=O)c1ccccc1F	10%	x	u	x	x	u
CCCc1ccc(OCCN)cc1	30%	x	x	x	x	x
COC(=O)CNC(=O)C(NC(=O)OCc1ccccc1)C(C)C (configuration not stated)	-1%	4%	3%	2%	8%	11%
O=c1oc(-c2cccs2)nc2sc3c(c12)CCCC3	6%	u	-11%	17%	u	-22%
CCSc1cc(C)nc2ncnn12	33%	u	7%	-12%	7%	-13%
CC(C)OC(=O)c1c(NS(=O)(=O)c2ccccc2)sc2c1CCCC2	-24%[57.4 µM]	-4%	5.2µM*	-51%	-10%	6.5µM*
COc1ccc(-c2n[nH]c3c2CN(C(=O)c2ccc(OC)c(OC)c2)CC3)cc1	-7%	u	8.2µM*	-18%	5%	8.2µM*
CC(=O)c1ccc(OCc2cc(C(=O)N3CC[C@@H]4CCCC[C@H]4C3)no2)cc1	u	u	16µM*	19%	-13%	u
O=C1/C(=C\c2cc(Cl)c(O)c(Cl)c2)SC(=S)N1Cc1ccccc1	-87%	u	2.3µM*	u	u	6.5µM*
Cc1ccc(S(=O)(=O)N/N=C2/CC(c3ccccc3)Oc3ccccc32)cc1 (configuration not stated)	-19%	0%	-4%	u	-2%	u
CCOc1ccc(C(=O)CSc2nc3cc(C(=O)NCC(C)C)ccc3c(=O)n2CCOC)cc1	4%	x	x	x	x	x
SMILES	12-LOX inh	ELG1 repair inh	TDP1 cell noCPT	RORgamma inh	Gal4-VP16 FLuc	DT40 TDP1 CPT
O=C1c2[nH]nc(-c3ccccc3O)c2C(c2ccc(F)cc2)N1Cc1ccco1 (configuration not stated)	-26%	0%	16µM*	34%	-5%	18µM*
COc1ccc(NC(=O)C2CC(=O)Nc3c(-c4ccc(OC)cc4)cnn32)cc1 (configuration not stated)	-8%	x	x	x	x	x
COC(=O)c1sccc1NC(=O)CN(C)NS(=O)(=O)c1ccc(F)cc1	32%	25%	u	-9%	-3%	18µM*
CC(C)N(Cc1ccc([N+](=O)[O-])cc1)c1ccccc1	20%	x	x	x	x	x
Oc1ccccc1CN1CCOC[C@H]1c1ncc(-c2ccccc2)[nH]1	61%[176 µM]	x	x	x	x	x
CSc1ccc(Nc2ncncc2-c2nc(-c3ccccc3)no2)cc1	21%	x	x	x	x	x
C[C@H](CO)N1C[C@H](C)[C@H](CN(C)S(=O)(=O)c2cccs2)Oc2ccc(NC(=O)Nc3ccc4c(c3)OCO4)cc2CC1=O	-28%	u	16µM*	x	x	u
FC(F)Oc1ccc(/C=N/n2c(Cc3ccc(Br)cc3)n[nH]c2=S)cc1	u	14%	u	8.9µM*	u	u
CCC(C(=O)NC1CCCC1)N(Cc1ccccc1Cl)C(=O)c1snc(C(N)=O)c1N (configuration not stated)	1%	u	13µM*	-15%	-16%	-5%
CCN(C(=O)CSc1nnc(Cn2nnc3ccccc32)o1)c1nc(C)cs1	u	u	u	-21%	-5%	u
O=S(=O)(N/N=C1\CC(c2ccccc2)Oc2ccccc21)c1ccccc1 (configuration not stated)	-21%	0%	-13%	38%	-12%	-13%
O=C(COC(=O)c1ccc(S(=O)(=O)C(F)F)cc1)c1ccc(F)cc1	2%	x	x	x	x	x
O=C(O)c1[nH]c2ccccc2c1C(c1ccccc1)c1c(C(=O)O)[nH]c2ccccc12	6%	5%	22%	-20%	-11%	18%
C[C@H](CO)N1C[C@H](C)[C@H](CN(C)S(=O)(=O)c2cccs2)Oc2ncc(-c3cc4ccccc4o3)cc2C1=O	u	x	15µM*	x	x	23µM*
Cc1c(C(=O)OCc2ccccc2)[nH]c2c1C(=O)CC(c1ccc(N(C)C)cc1)C2 (configuration not stated)	-9%	x	-18%	x	x	u
CCOc1ccc(CCNC(=O)c2ccc(C)c(S(=O)(=O)N3CCOCC3)c2)cc1OCC	9%	x	u	x	x	u
O=S(=O)(c1ccc(-c2csc(=Nc3ccc(F)cc3)n2CCCCCCO)cc1)N1CCCC1	u	x	2.6µM*	x	x	2.9µM*
COc1ccc(CCNc2oc(-c3cccc4ccccc34)nc2P(=O)(OC)OC)cc1OC	-11%	u	15µM*	18%	-15%	u
